SMILES strings stand for the structures.

For this test, the system named is LOC_OS02G17970-cb001. Description: thermal shift delta Tm vs DMSO control; higher = stronger stabilization (binding). The settings on record: 12.5 µM; protein concentration 2 µM. The essentials:
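The melting temperature shift given here is a triplicate mean, measured against protein that received only DMSO. Melting temperatures came from Boltzmann fits of differential scanning fluorimetry data on E. coli-expressed, purified rice kinase domain constructs. Each 19.5 μl well contained 2 μM kinase, 100 mM potassium phosphate pH 7.5, 150 mM NaCl, 10% glycerol, 5 × SYPRO Orange and compound in DMSO. Plates were scanned from 25°C to 95°C at 0.05°C/s.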
With `COCCNCc1ccc(-c2cc3nccc(Oc4ccc(NC(=O)C5(C(=O)Nc6ccc(F)cc6)CC5)cc4F)c3s2)nc1` [Sitravatinib (MGCD516)], the “thermal shift delta Tm” value is 1.18 °C.

`COCC(=O)NC/C=C/c1ccc2ncnc(Nc3ccc(Oc4ccc(C)nc4)c(C)c3)c2c1`: the “thermal shift delta Tm” value is -0.14 °C.

Regarding `O=C(NOC[C@H](O)CO)c1ccc(F)c(F)c1Nc1ccc(I)cc1F`, the “thermal shift delta Tm” value was 0.52 °C.

As to `Cc1cc(Nc2cc(N3CCN(C)CC3)nc(/C=C/c3ccccc3)n2)n[nH]1`, the “thermal shift delta Tm” value was -0.1 °C.

Regarding `Nc1nc(N)c2nc(-c3cccc(O)c3)c(-c3cccc(O)c3)nc2n1`, the “thermal shift delta Tm” value was 1.03 °C.

As for `Cc1nc(Nc2ncc(C(=O)Nc3c(C)cccc3Cl)s2)cc(N2CCN(CCO)CC2)n1` [Dasatinib], the “thermal shift delta Tm” value was found to be 0 °C.

For the compound `O=C(c1ccc(Nc2nccc(-c3cc4ccccc4s3)n2)cc1)N1CCC(N2CCCC2)CC1` [IKK-16 (IKK Inhibitor VII)], the “thermal shift delta Tm” value worked out at 0.35 °C.

On to `CC(C)CC(=O)Nc1n[nH]c2c1CN(C(=O)C1CCN(C)CC1)C2(C)C`, for which the “thermal shift delta Tm” value was found to be 1.36 °C.

Consider `COc1cc2c(Oc3ccc(NC(=O)C4(C(=O)Nc5ccc(F)cc5)CC4)cc3F)ccnc2cc1OCCCN1CCOCC1`, for which the “thermal shift delta Tm” value is 0.62 °C.

Consider `OCCn1cc(-c2cnc3nnn(Cc4ccc5ncccc5c4)c3n2)cn1`, for which the “thermal shift delta Tm” value came out at 0.49 °C.

Take `CC(C)(C)c1nc(-c2ccc(NC(=O)Nc3cccc(C(F)(F)F)c3)c3ccccc23)c2c(N)nccn12` [kira6]: the “thermal shift delta Tm” value was determined as 1.1 °C.

`COc1ccc(-c2ccc3ncc4c(c3c2)n(-c2ccc(N3CCNCC3)c(C(F)(F)F)c2)c(=O)n4C)cn1`: the “thermal shift delta Tm” value worked out at 0.58 °C.

Take `FC(F)(F)c1ccc(CNc2ccc(Cc3c[nH]c4ncc(Cl)cc34)cn2)cn1` [Pexidartinib (PLX3397)]: the “thermal shift delta Tm” value is 2.01 °C.

Consider `Cc1nc(NC(=O)N2CCC[C@H]2C(N)=O)sc1-c1ccnc(C(C)(C)C(F)(F)F)c1` [Alpelisib (BYL719)], for which the “thermal shift delta Tm” value is 1.03 °C.

As to `O=C(NCCO)c1cccc(-c2cc(Nc3ccc(OC(F)(F)F)cc3)ncn2)c1`, the “thermal shift delta Tm” value came out at 0.95 °C.

On to `C[C@@H](Nc1cc(F)cc(F)c1)c1cc(C(=O)N(C)C)cc2c(=O)cc(N3CCOCC3)oc12`, for which the “thermal shift delta Tm” value was 0.78 °C.

Consider `C[C@@H]1COCCN1c1cc(=O)n2c(n1)N(Cc1cncc(Cl)c1)[C@H](C(F)(F)F)CC2`, for which the “thermal shift delta Tm” value was found to be 1.7 °C.

As for `CNc1nc(-c2ccc3c(N)n[nH]c3c2)cc(N2C[C@@H](C(=O)NC3CCCCC3)CC[C@H]2C)n1`, the “thermal shift delta Tm” value amounted to 1.01 °C.

As for `COc1cc(N2CCC(N(C)C)CC2)ccc1Nc1ncc(Cl)c(Nc2ccccc2P(C)(C)=O)n1`, the “thermal shift delta Tm” value is 0.5 °C.

Turning to `CN1CCN(c2ccc3nc(-c4c(N)c5c(F)cccc5[nH]c4=O)[nH]c3c2)CC1` [Dovitinib (TKI258) Lactate], the “thermal shift delta Tm” value was 2 °C.

With `N#C/C(=C(/N)Sc1ccc(N)cc1)c1ccccc1C(F)(F)F`, the “thermal shift delta Tm” value is 0.43 °C.

As to `Cc1c(C(=O)N2CCOc3ccc(-c4ccc(N)nc4)cc3C2)ccc(S(C)(=O)=O)c1F`, the “thermal shift delta Tm” value worked out at 0.12 °C.

As to `CCOc1cc2ncc(C#N)c(Nc3ccc(F)c(Cl)c3)c2cc1NC(=O)/C=C/CN(C)C` [Pelitinib (EKB-569)], the “thermal shift delta Tm” value was 0.01 °C.

Turning to `Oc1ccc(Nc2nc(-c3ccc(Cl)cc3)cs2)cc1`, the “thermal shift delta Tm” value is -0.04 °C.

As to `O=C(Nc1ccccc1C(=O)NC1CCCCNC1=O)c1cc2ccccc2s1` (configuration not stated), the “thermal shift delta Tm” value amounted to 0.88 °C.

On to `CC(C)c1c2cc(-c3ccnc(NC4CCC(NC5CCOCC5)CC4)n3)ccc2nn1C` (configuration not stated), for which the “thermal shift delta Tm” value was determined as 0.57 °C.

`NCC(=O)Nc1ccc(-n2nc(C(F)(F)F)cc2-c2ccc3c(ccc4ccccc43)c2)cc1`: the “thermal shift delta Tm” value was -0.34 °C.

Turning to `Cc1cc(NC(=O)c2cccc(NC(=O)/C=C/CN(C)C)c2)ccc1Nc1nccc(-c2cccnc2)n1`, the “thermal shift delta Tm” value was 1.45 °C.

Turning to `N#Cc1ccc2ncnc(NCCc3ccccc3)c2c1` [Senexin A], the “thermal shift delta Tm” value stood at 0.28 °C.

In the case of `CCOc1cn(-c2ccc(F)cc2C)nc1C(=O)Nc1ccc(Oc2ccnc3cc(OC)c(OC)cc23)c(F)c1`, the “thermal shift delta Tm” value came out at 0.55 °C.

Turning to `Fc1ccc2[nH]ccc2c1-c1nc(N2CCOCC2)c2sc(CN3CCN(CC4CC4)CC3)cc2n1`, the “thermal shift delta Tm” value is 0.68 °C.

`COc1cccc2cc(-c3nc([C@H]4CC[C@H](C(=O)O)CC4)n4ncnc(N)c34)[nH]c12`: the “thermal shift delta Tm” value is 0.71 °C.

Take `N#Cc1cnc(Nc2cc(NC[C@H]3CNCCO3)c(C(F)(F)F)cn2)cn1`: the “thermal shift delta Tm” value turned out to be 0.44 °C.

On to `O=C(NOCCO)c1ccc2cncn2c1Nc1ccc(I)cc1F`, for which the “thermal shift delta Tm” value is 1.62 °C.

Regarding `COc1cc2c(Nc3ccc(NC(=O)c4ccccc4)cc3)ncnc2cc1OCCCN1CCOCC1`, the “thermal shift delta Tm” value stood at 0.45 °C.

As for `NC(=O)Nc1cc(-c2cccc(F)c2)sc1C(=O)N[C@H]1CCCNC1`, the “thermal shift delta Tm” value came out at 0.89 °C.

As to `CNC(=O)c1ccc(-c2cnc3ncc(Cc4ccc5ncccc5c4)n3n2)cc1F`, the “thermal shift delta Tm” value came to 0.26 °C.
